MOR-DOR inv ag: inverse agonist of human OPRM1-OPRD1 heterodimerization; inhibition, % at 9.3 µM; 340,000 compounds, 0.21% hits; cell-based MOR-DOR heterodimer luminescence, inverse agonism; in the data active = inhibition above about 22%, passing the limit was not always enough;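 note: 0% = cells with DMSO and 100% = wells without cells with DMSO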
Target sequence (P35372 whole entry, looked up): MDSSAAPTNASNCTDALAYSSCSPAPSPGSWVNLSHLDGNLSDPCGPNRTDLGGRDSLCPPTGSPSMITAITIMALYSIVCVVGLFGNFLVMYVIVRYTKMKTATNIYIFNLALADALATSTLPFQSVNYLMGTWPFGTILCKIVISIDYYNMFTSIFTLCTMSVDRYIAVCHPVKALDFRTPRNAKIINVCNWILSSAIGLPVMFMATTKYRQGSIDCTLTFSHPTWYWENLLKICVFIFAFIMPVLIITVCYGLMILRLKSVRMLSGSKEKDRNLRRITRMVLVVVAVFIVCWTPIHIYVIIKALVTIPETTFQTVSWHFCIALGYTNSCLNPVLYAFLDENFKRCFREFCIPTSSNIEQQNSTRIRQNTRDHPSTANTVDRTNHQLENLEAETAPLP
Target sequence (P41143 whole entry, looked up): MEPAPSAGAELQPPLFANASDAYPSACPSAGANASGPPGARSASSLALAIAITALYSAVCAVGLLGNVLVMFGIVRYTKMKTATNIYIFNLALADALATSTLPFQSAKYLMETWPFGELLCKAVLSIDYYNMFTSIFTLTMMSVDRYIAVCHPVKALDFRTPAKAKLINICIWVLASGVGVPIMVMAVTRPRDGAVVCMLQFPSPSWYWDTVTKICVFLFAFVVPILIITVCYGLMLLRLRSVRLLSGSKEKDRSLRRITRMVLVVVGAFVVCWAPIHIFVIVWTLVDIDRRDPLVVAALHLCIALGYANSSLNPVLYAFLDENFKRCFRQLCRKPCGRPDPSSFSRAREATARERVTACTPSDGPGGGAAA
OPRM1-OPRD1 ag: agonists of human mu-delta opioid receptor heterodimerization; P35372+P41143; cells, OPRM1-OPRD1 heterodimerization, luminescence; activation, % at 9.3 µM; 340,000 compounds, 0.3% hits;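 note: 0% = vehicle-treated cells and 100% = reference agonist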
HTR5A ag ctr: activates human HTR5A in OPRM1-OPRD1 agonist counter-screen; HTR5A agonist assay, luminescence, cell-based; 340,000 compounds, 0.61% hits; P47898; activation, % at 9.3 µM; in the data active = activation mostly above about 9.5%, no sharp cut-off; inactive = mostly below about 7.6%;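 note: 0% = cells with vehicle only and 100% = reference agonist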
HTR5A inv ag: inverse agonist of human HTR5A in OPRM1-OPRD1 counter-screen | HTR5A cell line, luminescence, inverse agonism | 340,000 compounds, 0.083% hits | AID 504634 | inhibition, % at 9.3 µM | P47898; in the data active = inhibition mostly above about 23%, no sharp cut-off; inactive = mostly below about 18%;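 note: 0% = cells with DMSO and 100% = no-cell wells with DMSO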
MOR-DOR ag conf: confirmation of human OPRM1-OPRD1 heterodimerization agonists; activation, % at 9.3 µM; AID 504904; shares compounds with OPRM1-OPRD1 ag; 830 compounds, 45% hits; cells, MOR-DOR heterodimerization, luminescence complementation;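 note: 0% = vehicle-treated cells and 100% = reference agonist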
HTR5A ag ctr2: activates human HTR5A in OPRM1-OPRD1 agonist counter-screen. AID 504905. shares compounds with OPRM1-OPRD1 ag. 830 compounds, 8% hits. activation, % at 9.3 µM. HTR5A agonist counterscreen, cell luminescence; in the data active = activation above about 17%;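 note: 0% = vehicle-treated cells and 100% = reference agonist response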
Starred values were filed as active, the others as inactive; i = inactive; nt = not tested or not shown. Only some compounds are listed: those with a hit (about 1.1% of all), similar ones and a draw of the others. Cut-off read from the data, not from the text of the source, unless noted: active = activation above about 18%; inactive = the rest.

SMILES	MOR-DOR inv ag	OPRM1-OPRD1 ag	HTR5A ag ctr	HTR5A inv ag	MOR-DOR ag conf	HTR5A ag ctr2
COc1cc2c3nnc(-c4ccc(F)cc4)c-3cn(Cc3ccccc3F)c2cc1OC	-97.3	19.5*	5.8	-21.6	27.6*	6.5
O=C(Nc1ccc(C(=O)O)cc1)/C(=C\c1ccc([N+](=O)[O-])cc1)NC(=O)c1ccc(Br)cc1	11.3	-2.4	4.0	-9.4	nt	nt
O=C(CCC(=O)c1cccs1)OCC(=O)c1ccc(F)cc1	13.9	-2.7	-3.9	15.1	nt	nt
Cc1oc(-c2ccc(Cl)cc2)nc1CN1CCC(C(=O)N2CCc3ccccc3C2)CC1	-11.9	2.3	-0.2	0.6	nt	nt
CC(=O)N(c1ccc(C)cc1)c1nc(C)cc(C)c1C#N	11.9	-2.2	-0.6	6.7	nt	nt
Cn1nc(C(C)(C)C)cc1NC(=O)Nc1cc(Cl)cc(Cl)c1	-6.3	1.2	-2.1	12.5	nt	nt
CN(C)C(CNC(=O)c1ccc2nc[nH]c2c1)c1ccccc1 (stereo not given)	-126.1	24.6*	4.1	-11.7	6.5	7.8
O=C(COC(=O)c1ccc(Cl)nc1)c1ccc2c(c1)OCCO2	3.0	-0.6	-3.4	9.2	nt	nt
CCOC(=O)C1=C(C)N(CCCC(=O)O)C(=O)NC1c1ccccc1OS(=O)(=O)c1ccc(C)cc1 (stereo not given)	-339.7	62.1*	-1.9	4.8	57.5*	5.0
CC(C)(C)c1csc(N/N=C/c2ccc(O)cc2)n1	-84.3	18.3*	-1.0	3.8	49.5*	0.8
Cc1ccc(NC(=O)Cn2nnc(C(=O)Nc3ccc(C)c(C)c3)c2N)cc1	3.8	-0.8	4.5	-13.6	nt	nt
CC(C)(CNC(=O)c1cccc(NS(=O)(=O)c2ccc(Br)cc2)c1)N1CCOCC1	9.0	-1.7	8.7	3.2	nt	nt
C#CCNC(=O)C1=C[C@H](c2ccc(C(F)(F)F)cc2)C[C@H](OCc2ccc(CO)cc2)O1	12.8	-2.2	-2.4	5.2	nt	nt
CCC1CCCCN1CCN1C(=O)C2C(C(=O)Nc3ccc(OC)cc3)C3C=CC2(O3)C1C(=O)NC1CCCCC1 (stereo not given)	-180.3	33.9*	1.5	-4.1	2.5	-19.1
COc1ccc(C(CNc2ncnc3sc(C)c(C)c23)N(C)C)cc1 (stereo not given)	i	102.0*	0.5	-1.3	67.9*	-3.0
CC[C@@H](C)[C@@H]1CN([C@@H](C)CN2CCC[C@H]2CN2C(N)=NC[C@@H]2Cc2ccccc2)C(=N)N1CCc1ccc(Cl)c(Cl)c1	6.6	-1.2	-12.3	-20.0	nt	nt
Cc1ccccc1/C=N/Nc1ccnc2cc(Cl)ccc12	-128.7	21.4*	5.1	-13.8	22.2*	9.0
CCOC(=O)C1CCCN(S(=O)(=O)c2cc(Br)cc3c2N(C(C)=O)CC3)C1 (stereo not given)	-0.6	0.1	1.5	-1.2	nt	nt
Cc1ccc(C)c(-c2csc(NC(=O)c3cnccn3)n2)c1	15.4	-3.1	-1.8	24.9	nt	nt
Cc1ccc(NC(=O)CSc2nnc3c(n2)[nH]c2ccccc23)cc1	6.7	-1.3	11.4	8.1	nt	nt
COc1ccc(CNC(=S)NC(C)CCc2ccccc2)cc1 (stereo not given)	9.9	-2.1	4.5	-12.5	nt	nt
COc1ccc(C(=O)OCC(=O)N(C)C2CCS(=O)(=O)C2)cc1Br (stereo not given)	-297.7	75.6*	-1.6	10.2	-1.2	-0.4
O=C(COC(=O)c1cccnc1)c1ccc(Cl)cc1	16.5	-3.1	1.4	11.8	nt	nt
CN(C)C(CNC(=S)Nc1ccccc1Cl)c1cccnc1 (stereo not given)	i	407.0*	-0.1	4.6	386.6*	-2.3
Cc1cc(C)c(-c2cc(C(=O)Nc3cc(C)ccc3C)[nH]n2)c(O)c1	-95.3	20.4*	4.3	-15.2	10.1	0.2
SMILES	MOR-DOR inv ag	OPRM1-OPRD1 ag	HTR5A ag ctr	HTR5A inv ag	MOR-DOR ag conf	HTR5A ag ctr2
O=C(CCl)N(CCCNC(=O)C(F)(F)F)c1ccc([N+](=O)[O-])cc1	-94.0	18.4*	-0.8	-8.5	27.5*	29.0*
O=C(CNC(=O)c1ccc(Br)o1)NNC(=O)c1ccc(Br)cc1	-0.2	0.1	-1.3	4.8	nt	nt
C=CCn1c(O)c(C2=c3ccccc3=NC2=O)sc1=Nc1ccc(O)cc1	-194.9	37.8*	-7.7	21.5	15.4	3.1
Cc1cccc(NC(=S)NCC(c2cccnc2)N(C)C)c1 (stereo not given)	i	218.3*	-1.4	4.9	210.1*	-2.7
CCC1CCCCN1S(=O)(=O)c1ccc(-n2cnnn2)c(C)c1 (stereo not given)	14.6	-2.7	2.0	-5.8	nt	nt
N#C/C(=C(/O)C(Cl)(Cl)Cl)c1nc2ccccc2[nH]1	-108.0	21.2*	-0.2	0.7	10.2	6.0
CC(C)Cn1c(=O)c(C(=O)Nc2ccccc2S(N)(=O)=O)c(O)c2ccccc21	-11.9	2.3	9.1	-4.2	nt	nt
CN(C)C(=O)c1ccc(NC(=O)COC(=O)C2CCN(S(=O)(=O)c3ccc4c(c3)OCCO4)CC2)cc1	-4.2	0.8	-0.7	1.8	nt	nt
O=C(c1ccco1)N1CCN(C(=O)c2cc(-c3ccncc3)nc3ccc(Br)cc23)CC1	1.5	-0.3	2.5	-0.3	nt	nt
CCCCN(CCCC)CCNC(=O)c1cn(CC)c2ccc(S(=O)(=O)N3CCCC3)cc2c1=O	27.1	-5.1	3.4	-13.7	nt	nt
CN(C)CCCN(C(=O)c1ccc(S(=O)(=O)N2CCc3ccccc3C2)cc1)c1nc2c(F)cccc2s1	-351.1	107.2*	-3.7	10.5	-1.0	-2.4
O=C(CSc1ccc(Cl)cc1)Nc1cccc(-c2nc3ccccc3[nH]2)c1	-202.6	33.7*	2.1	-5.6	12.9	7.8
CC(C)=CCN1CCN(CCC2=C(C)CCCC2(C)C)CC1CCO (stereo not given)	-169.9	23.6*	3.1	0.4	-0.2	1.2
Cc1ccccc1NC(=S)N(CCN1CCOCC1)Cc1ccccc1F	13.4	-2.8	1.9	21.2	nt	nt
Cc1cc(/C=C2\SC(=S)N(C)C2=O)c(C)n1-c1ccc(O)cc1	-270.8	51.9*	6.7	0.3	33.1*	-1.5
COC(=O)C1CCN(C(=O)COC(=O)c2cc([N+](=O)[O-])ccc2N2CCOCC2)CC1	12.7	-3.2	4.9	18.5	nt	nt
CCCN1CCC(=NNC(=O)c2ccc(Br)o2)CC1	-2.7	0.5	2.9	-7.5	nt	nt
CCOc1ccc(-c2nnc(SCC(=O)Nc3ccc4c(c3)c3ccccc3n4CC)n2N)cc1	-176.6	33.2*	0.8	-1.9	24.2*	18.7*
Cc1n(C)c2cc(Cl)ccc2[n+]1Cc1ccccc1	7.8	-1.5	-0.4	1.2	nt	nt
Cc1ccc(-c2nnc(SCC(=O)N/N=C/c3ccc(C)s3)n2-c2ccc(C)cc2)cc1	-87.0	18.0*	1.1	-16.2	9.9	1.5
O=C(N=Nc1c(O)[nH]c2ccc([N+](=O)[O-])cc12)c1ccccc1[N+](=O)[O-]	22.1	-4.3	-6.9	17.5	nt	nt
COc1ccc(CC(=O)NCC(c2ccc(OC)cc2)N(C)C)cc1 (stereo not given)	-160.0	31.2*	-1.0	2.9	2.7	0.7

Screening data as filed in PubChem BioAssay.
